Reference: PubChem BioAssay (Tox21)
Results filed as inconclusive are left out. Activity calls are given as the source filed them. Unless noted, the call rests on the fitted dose curve; in most records, active means well fitted curve in the direction sought with a large enough effect in the repeat runs; inconclusive means weak or mixed curves; inactive means no such curve, though single readings can be large; an effect the other way counts as inactive or inconclusive.

Experiments:
[1] = qHTS assay to identify small molecule agonists of the vitamin D receptor (VDR) signaling pathway - cell viability counter screen (AID 743224); further: series mostly up to about 63 µM; on the % scale 0 is the no-effect control and ±100 the full control effect; nearly all actives have a fitted effect of over 50% in size
In short: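 VDR-bla cells were preincubated 4 h at 37C/5% CO2, then exposed to compounds for 16 h. After the 2 h room-temperature bla FRET read, CellTiter-Glo was added to the same wells and luminescence read after 30 min.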

[2] = qHTS assay to identify small molecule antagonists of the vitamin D receptor (VDR) signaling pathway - cell viability counter screen (AID 743225); further: on the % scale 0 is the no-effect control and ±100 the full control effect; nearly all actives have a fitted effect of over 50% in size
In short: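 Luminescent cell viability (CellTiter-Glo) in VDR-bla HEK 293T cells after 16 h compound exposure at 37C in the presence of 3 nM final 1-alpha,25-dihydroxy vitamin D3.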

[3] = qHTS assay to identify small molecule agonists of the NFkB signaling pathway - cell viability counter screen (AID 1159515; calls by dose curve; further: series mostly up to about 61 µM; on the % scale 0 is the no-effect control and ±100 the full control effect; nearly all actives have a fitted effect of over 55% in size)
In short: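 NFkB-bla ME-180 cells, 2,000/well, were plated overnight at 37 C, 5% CO2, then exposed to compounds in DMSO for 5 hr. After the bla FRET read, CellTiter-Glo was added to the same wells; luminescence was read after 30 min at room temperature.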

[4] = qHTS assay to identify small molecule agonists of the endoplasmic reticulum stress response signaling pathway (AID 1159516; active means well fitted activation curve with a large enough effect in the signal ratio in the repeat runs, not every such curve was filed as active; the % refers to the signal ratio; further: on the % scale 0 is the no-effect control and ±100 the full control effect)
In short: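 CellSensor ESRE-bla HeLa cells, carrying a beta-lactamase reporter driven by the ER stress response element, were plated overnight and exposed to compounds for 5 hr at 37 C. Reporter activity was read as FRET substrate fluorescence after 2 hr at room temperature.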

[5] = qHTS assay to identify small molecule agonists of the endoplasmic reticulum stress response signaling pathway - cell viability counter screen (AID 1159517; calls by dose curve; further: series mostly up to about 61 µM; on the % scale 0 is the no-effect control and ±100 the full control effect; nearly all actives have a fitted effect of over 50% in size)
In short: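 HeLa cells carrying an ESRE-driven beta-lactamase reporter receive compound for 5 hr at 37 C. Cell viability is then gauged with CellTiter-Glo by luminescence, 30 min at room temperature.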

[6] = qHTS assay to identify small molecule antagonists of the retinoid-related orphan receptor gamma (ROR-gamma) signaling pathway - cell viability counter screen (AID 1159520); further: on the % scale 0 is the no-effect control and ±100 the full control effect; nearly all actives have a fitted effect of over 50% in size
In short: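 Cytotoxicity was read from cellular ATP (CellTiter-Glo luminescence) after 16 hr at 37 C with 1 uM doxycycline induction. The inducer was added 2 hr after compound transfer to Tet-on ROR gamma CHO cells.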

[7] = biological target: Nuclear receptor ROR-gamma (Homo sapiens) (UniProt P51449); test: qHTS assay to identify small molecule antagonists of the retinoid-related orphan receptor gamma (ROR-gamma) signaling pathway (AID 1159521)
In short: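 CHO cells expressing RORγ under a TET-on promoter, luciferase under RORE control. Dox 1 uM final, 16 h; compounds added 2 h prior. Luminescence decrease measured.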

[8] = qHTS assay to identify small molecule agonists of the AP-1 signaling pathway - cell viability counter screen (AID 1159525; calls by dose curve; further: nearly all actives have a fitted effect of over 55% in size)
In short: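 Luminescent ATP readout (Cell Titer Glo, 30 min RT), normalised to DMSO and tetra n-octyl ammonium bromide controls. Cells were ME-180 AP-1-bla in 0.5% dialyzed FBS Opti-MEM, with a 5 h, 37 °C compound exposure.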

[9] = qHTS assay to identify small molecule agonists of the AP-1 signaling pathway (AID 1159526; calls by dose curve; further: on the % scale 0 is the no-effect control and ±100 the full control effect)
[10] = qHTS assay to identify small molecule agonists of the RXR signaling pathway - cell viability counter screen (AID 1159529)
In short: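 Same-well viability check after the LiveBLAzer FRET read: CellTiter-Glo added, luminescence measured after 30 min at room temperature. Reporter HEK 293T cells had been treated with compounds for 16 hr following a 5 hr preincubation.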

[11] = qHTS assay to identify small molecule antagonists of the retinoid acid receptor (RAR) signaling pathway - cell viability counter screen (AID 1159551); further: on the % scale 0 is the no-effect control and ±100 the full control effect; nearly all actives have a fitted effect of over 35% in size
In short: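 C3RL4 cells were seeded overnight at 37 C, then treated with compounds plus 1 uM (final) retinol for 6 h at 37 C. Viability was read as ATP by CellTiter-Glo luminescence after 30 min at room temperature.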

[12] = qHTS assay to identify small molecule antagonists of the retinoic acid receptor (RAR) signaling pathway (AID 1159552)
In short: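 Readout: luciferase luminescence, 30 min post-reagent at RT. Setup: C3RL4 RARE reporter cells, compounds plus retinol 1 uM final, 6 hr incubation at 37 C and 5% CO2.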

[13] = qHTS assay to identify small molecule agonists of the retinoic acid receptor (RAR) signaling pathway (AID 1159553); further: on the % scale 0 is the no-effect control and ±100 the full control effect
In short: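 C3RL4 cells carrying a RARE luciferase reporter were plated overnight at 37 C, then exposed to compounds in DMSO for 6 hr at 37 C and 5% CO2. Luminescence was read 30 min after luciferase reagent addition at room temperature.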

[14] = biological target: Luciferin 4-monooxygenase (Photinus pyralis) (UniProt P08659); test: qHTS assay to identify small molecule inhibitors of firefly luciferase (AID 1224835); further: series mostly up to about 120 µM; on the % scale 0 is the no-effect control and ±100 the full control effect; nearly all actives have a fitted effect of over 25% in size
Luciferin 4-monooxygenase (Photinus pyralis), sequence (P08659 whole entry, looked up): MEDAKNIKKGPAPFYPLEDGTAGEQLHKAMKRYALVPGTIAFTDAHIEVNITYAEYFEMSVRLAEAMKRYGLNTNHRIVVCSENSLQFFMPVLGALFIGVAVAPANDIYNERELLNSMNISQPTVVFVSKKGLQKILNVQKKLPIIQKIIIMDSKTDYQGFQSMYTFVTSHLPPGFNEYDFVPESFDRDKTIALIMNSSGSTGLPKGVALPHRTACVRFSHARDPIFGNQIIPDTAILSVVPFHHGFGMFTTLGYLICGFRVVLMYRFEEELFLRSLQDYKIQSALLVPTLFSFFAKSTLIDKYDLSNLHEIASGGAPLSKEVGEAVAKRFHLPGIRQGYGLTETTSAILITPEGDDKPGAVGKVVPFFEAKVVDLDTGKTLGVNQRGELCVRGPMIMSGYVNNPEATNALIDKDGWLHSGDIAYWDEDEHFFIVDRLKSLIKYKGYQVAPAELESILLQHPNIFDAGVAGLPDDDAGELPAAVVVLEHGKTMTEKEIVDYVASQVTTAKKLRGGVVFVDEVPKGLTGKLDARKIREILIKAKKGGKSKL
In short: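 Inhibition of purified Photinus luciferase is measured by luminescence. Substrate levels (D-luciferin, ATP) sit at their KM values. Each compound is tested in a concentration series.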

[15] = qHTS assay to identify small molecule agonists of the constitutive androstane receptor (CAR) signaling pathway - cell viability counter screen (AID 1224836); further: series mostly up to about 92 µM; on the % scale 0 is the no-effect control and ±100 the full control effect; nearly all actives have a fitted effect of over 45% in size
In short: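 Compound titrations (15 concentrations) went onto HepG2-CYP2B6-hCAR cells 4 h after seeding, alongside PK11195 at a final 0.75 uM; a 23 h, 37 C/5% CO2 incubation preceded CellTiter-Fluor viability measurement.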

[16] = biological target: Retinoic acid receptor RXR-alpha (Homo sapiens) (UniProt P19793); test: qHTS assay to identify small molecule agonists of the RXR signaling pathway (AID 1159527; calls by dose curve; further: nearly all actives have a fitted effect of over 35% in size; further: potency means the concentration at half of the fitted maximal effect; on activation: on the % scale 0 is the no-effect control and ±100 the full control effect)
Retinoic acid receptor RXR-alpha (Homo sapiens), sequence (P19793 whole entry, looked up): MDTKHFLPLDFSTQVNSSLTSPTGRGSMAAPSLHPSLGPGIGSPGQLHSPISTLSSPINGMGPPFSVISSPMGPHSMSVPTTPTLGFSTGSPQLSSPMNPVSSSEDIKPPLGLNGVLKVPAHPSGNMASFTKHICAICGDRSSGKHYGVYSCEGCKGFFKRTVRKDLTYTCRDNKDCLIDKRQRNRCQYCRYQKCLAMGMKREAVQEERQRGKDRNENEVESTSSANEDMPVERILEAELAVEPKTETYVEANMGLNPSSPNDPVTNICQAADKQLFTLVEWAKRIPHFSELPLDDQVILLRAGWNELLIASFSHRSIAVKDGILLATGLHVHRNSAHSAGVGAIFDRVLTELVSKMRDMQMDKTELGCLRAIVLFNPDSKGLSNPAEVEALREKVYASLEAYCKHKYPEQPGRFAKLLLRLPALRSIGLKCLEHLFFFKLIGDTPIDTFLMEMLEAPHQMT
In short: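 Beta-lactamase reporter assay, agonist format. Engineered HEK 293T line, charcoal-stripped FBS at 2%, overnight (16 hr) exposure, fluorescence at 460 and 530 nm after 405 nm excitation.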

[17] = qHTS assay to identify small molecule antagonists of the estrogen related receptor (ERR) signaling pathway from Tox21 library - cell viability counter screen (AID 1224834); further: on the % scale 0 is the no-effect control and ±100 the full control effect; nearly all actives have a fitted effect of over 30% in size
In short: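 ERR reporter cells were plated 6 h before compound addition, then exposed to test compounds in DMSO for 17.5 h at 37 C. Viability was read as CellTiter-Fluor fluorescence after a 30-minute incubation at 37 C.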

[18] = qHTS assay to identify small molecule antagonists of the constitutive androstane receptor (CAR) signaling pathway - cell viability counter screen (AID 1224837); further: series mostly up to about 92 µM; on the % scale 0 is the no-effect control and ±100 the full control effect; nearly all actives have a fitted effect of over 45% in size
In short: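 HepG2 cells stably expressing hCAR and a CYP2B6-2.2kb reporter were plated and pre-incubated 4 hr at 37 C/5% CO2, then given compounds at 15 concentrations plus 50 nM CITCO (final). After 23 hr, viability was read by CellTiter-Fluor fluorescence.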

[19] = biological target: Nuclear receptor subfamily 1 group I member 3 (Homo sapiens) (UniProt Q14994); test: qHTS assay to identify small molecule antagonists of the constitutive androstane receptor (CAR) signaling pathway (AID 1224838); further: on the % scale 0 is the no-effect control and ±100 the full control effect; nearly all actives have a fitted effect of over 40% in size
Nuclear receptor subfamily 1 group I member 3 (Homo sapiens), sequence (Q14994 whole entry, looked up): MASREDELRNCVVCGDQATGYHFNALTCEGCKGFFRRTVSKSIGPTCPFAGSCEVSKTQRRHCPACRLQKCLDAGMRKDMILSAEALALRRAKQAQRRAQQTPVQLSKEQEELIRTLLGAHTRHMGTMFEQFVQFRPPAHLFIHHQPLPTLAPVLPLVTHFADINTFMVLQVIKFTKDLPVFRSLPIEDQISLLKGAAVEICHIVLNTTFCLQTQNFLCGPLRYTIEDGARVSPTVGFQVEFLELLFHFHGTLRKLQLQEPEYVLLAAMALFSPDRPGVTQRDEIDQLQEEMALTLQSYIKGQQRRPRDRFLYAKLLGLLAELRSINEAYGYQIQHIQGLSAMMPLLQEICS
In short: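 HepG2 cells stably co-transfected with hCAR and a CYP2B6-2.2kb luciferase reporter were seeded 4 h before compound addition at 15 concentrations. Cells were stimulated with 50 nM CITCO (final) for 24 h at 37 C; luciferase luminescence was then read.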

[20] = biological target: Nuclear receptor subfamily 1 group I member 3 (Homo sapiens) (UniProt Q14994); test: qHTS assay to identify small molecule agonists of the constitutive androstane receptor (CAR) signaling pathway (AID 1224839);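 further: HepG2 cells stably carrying human CAR and a CYP2B6 luciferase reporter; series mostly up to about 92 µM; on the % scale 0 is the no-effect control and ±100 the full control effect; nearly all actives have a fitted effect of over 15% in size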
In short: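 In this screen, CAR-driven CYP2B6 promoter activity is measured by luminescence in HepG2-CYP2B6-hCAR cells after 24 h with test compounds and 0.75 uM PK11195 (final concentration).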

O=C(O)CCC(=O)Nc1ccc(S(=O)(=O)Nc2nccs2)cc1
inactive: outcome [1] | outcome [2] | outcome [3] | Potency [4] | outcome [5] | outcome [6] | outcome [7] | outcome [8] | Potency [9] | Potency [10] | outcome [11] | outcome [12] | Potency [13] | Potency [14] | outcome [15]

C[C@]12C=CC(=O)C=C1[C@@H](F)C[C@@H]1[C@@H]2[C@@H](O)C[C@@]2(C)[C@H]1CC[C@]2(O)C(=O)CO
inactive: outcome [1] | outcome [2] | outcome [3] | Potency [4] | outcome [5] | outcome [7] | outcome [8] | Potency [9] | Potency [16] | Potency [10] | outcome [11] | outcome [12] | Potency [13] | outcome [17] | Potency [14] | outcome [15] | outcome [18]

COc1cc(NS(=O)(=O)c2ccc(N)cc2)ncn1
inactive: outcome [2] | outcome [3] | Potency [4] | outcome [5] | outcome [7] | outcome [8] | Potency [9] | Potency [16] | Potency [10] | outcome [11] | outcome [12] | Potency [13] | outcome [17] | Potency [14] | outcome [15] | outcome [19] | Potency [20]

CCCCS
inactive: outcome [1] | outcome [2] | outcome [3] | Potency [4] | outcome [5] | outcome [6] | outcome [7] | outcome [8] | Potency [9] | outcome [11] | outcome [12] | Potency [13] | Potency [14] | outcome [15] | outcome [18] | Potency [20]

CC(C)CC(O)Cc1ccccc1 (centres undefined)
inactive: outcome [1] | outcome [3] | Potency [4] | outcome [5] | outcome [7] | outcome [8] | Potency [9] | Potency [16] | outcome [11] | outcome [12] | Potency [13] | outcome [17] | Potency [14] | outcome [15] | outcome [18] | outcome [19] | Potency [20]

Clc1ccc2c(c1)Nc1ccccc1S2
inactive: outcome [1] | outcome [2] | outcome [3] | Potency [4] | outcome [5] | outcome [7] | outcome [8] | Potency [9] | Potency [16] | Potency [10] | outcome [11] | outcome [12] | Potency [13] | Potency [14] | outcome [15] | outcome [18] | outcome [19]

N#Cc1ccccc1C#N
inactive: outcome [1] | outcome [2] | outcome [3] | Potency [4] | outcome [5] | outcome [7] | outcome [8] | Potency [9] | Potency [10] | outcome [11] | outcome [12] | Potency [13] | outcome [17] | Potency [14] | outcome [15] | outcome [18]

CCO[Si](CC(C)C)(OCC)OCC
inactive: outcome [3] | Potency [4] | outcome [6] | outcome [7] | outcome [8] | Potency [9] | Potency [16] | Potency [10] | outcome [11] | outcome [12] | Potency [13] | outcome [17] | Potency [14] | outcome [15]

CC(=O)c1c(C)cc(C(C)(C)C)cc1C
inactive: outcome [1] | outcome [2] | outcome [3] | Potency [4] | outcome [5] | outcome [7] | outcome [8] | Potency [9] | Potency [10] | outcome [11] | outcome [12] | Potency [13] | outcome [17] | Potency [14] | outcome [15] | outcome [18] | outcome [19] | Potency [20]

CCC(C)SSC(C)CC (centres undefined)
inactive: outcome [1] | outcome [3] | Potency [4] | outcome [5] | outcome [7] | outcome [8] | Potency [9] | Potency [16] | Potency [10] | outcome [11] | outcome [12] | Potency [13] | outcome [17] | Potency [14] | outcome [15] | outcome [18]

COC(=O)c1ccccc1Cl
inactive: outcome [1] | outcome [2] | outcome [3] | Potency [4] | outcome [5] | outcome [7] | outcome [8] | Potency [9] | Potency [16] | Potency [10] | outcome [11] | outcome [12] | Potency [13] | Potency [14] | outcome [15] | outcome [19] | Potency [20]

CC(C)C(C)C
inactive: outcome [1] | outcome [3] | Potency [4] | outcome [5] | outcome [7] | outcome [8] | Potency [9] | outcome [11] | outcome [12] | Potency [13] | outcome [17] | Potency [14] | outcome [15] | outcome [18] | outcome [19] | Potency [20]

CCCC(=O)CC
inactive: outcome [1] | outcome [3] | Potency [4] | outcome [5] | outcome [7] | outcome [8] | Potency [9] | Potency [16] | Potency [10] | outcome [11] | outcome [12] | Potency [13] | Potency [14] | outcome [15] | outcome [18] | outcome [19] | Potency [20]

C=CCOC(=O)CCCCCCCC
inactive: outcome [2] | outcome [3] | Potency [4] | outcome [5] | outcome [7] | outcome [8] | Potency [9] | Potency [10] | outcome [11] | outcome [12] | Potency [13] | outcome [17] | Potency [14] | outcome [15] | outcome [18] | outcome [19] | Potency [20]
active: Potency [16] 17.5 µM

CCCCCCCCCCCCCCCCN(C)C
inactive: activity change, negative = cytotoxicity [1] 12.1% [at 5.95 µM] | viability change, negative = cytotoxic [2] -0.156% [at 6.95 µM] | activity, negative = cytotoxic [3] -0.303% [at 6.95 µM] | activation [4] 0.0292% [at 6.95 µM] | activity change, negative = cytotoxicity [5] -14.5% [at 6.95 µM] | activity change, negative = inhibition [7] 0.397% [at 8.39 µM] | viability change, negative = cytotoxic [8] 0.637% [at 6.97 µM] | activation [9] -6.44% [at 6.97 µM] | activation [16] 8.03% [at 6.98 µM] | activity change, negative = cytotoxicity [10] 1.35% [at 6.97 µM] | activity change, negative = cytotoxicity [11] 0.211% [at 8.39 µM] | activity, negative = inhibition [12] 3.34% [at 8.39 µM] | activation [13] -0.996% [at 8.36 µM] | activity change, negative = inhibition [14] 3.25% [at 10.5 µM] | viability change, negative = cytotoxic [15] 4.94% [at 8.39 µM] | activity change, negative = cytotoxicity [18] 4.91% [at 8.39 µM]

COC(=O)C(c1ccccc1Cl)N1CCc2sccc2C1 (centres undefined)
inactive: outcome [1] | outcome [2] | outcome [3] | Potency [4] | outcome [5] | outcome [7] | outcome [8] | Potency [9] | Potency [10] | outcome [11] | outcome [12] | Potency [13] | outcome [17] | Potency [14] | outcome [15] | outcome [18] | outcome [19]
